# Source: PubChem BioAssay (NCI)
# Compounds without any hit were thinned out: in the full panel of roughly 83,000, 20% have a hit.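 Single-concentration screen, 48 h exposure, 96-well plates. Endpoint: percent growth. Below 10 = active.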 The source made the active and inactive calls.
# Test system: NCI-H522 lung
# Test: NCI-60 one-dose screen, 48 h (100 = growth as untreated, 0 = no growth, -100 = all killed)
# Details: 10 µM unless noted
# Experimental: Growth inhibition of the NCI-H522 human Non-Small Cell Lung tumor cell line is measured as a screen for anti-cancer activity. Cells are grown in 96 well plates and exposed to the test compound for 48 hours. Compounds are tested at a single concentration, which is 10^-5 M for most compounds. The reported endpoint is percent growth (GI% or GIPRCNT), where numbers from 0 - 100% represent growth inhibition, and numbers from -100% - 0 represent cell death. For example, a value of 40 represents 60% growth inhibition. A value of 0 means no net growth occurred over the course of the experiment. A value of -40 indicates 40% of cells at the beginning of the experiment died by the end of the experiment. A value of -100 means all cells are dead at the end of the experiment.
# NCI-60 Human Tumor Cell Lines Screen was performed using the standard one-dose NCI protocol, which is described in more detail at https://dtp.cancer.gov/discovery_development/nci-60/default.htm.
# Compounds with GIPRCNT values below 10 were considered active. Activity score was based on GIPRCNT using the following formula: […]
# Score is 0 for GIPRCNT values of 100 or above, 50 for GIPRCNT values of 0, and 100 for GIPRCNT values of -100.
row,Structure (SMILES),growth
1,C(=N/Nc1ncc(-c2cc3cc(-c4ccccc4)ccc3o2)s1)/c1cccs1,86.1% (inactive)
2,O=C1NC(=S)N[C@H]1CC(=O)n1cnc2ccccc21,98.4% (inactive)
3,COc1ccc2c(c1)C(=O)/C(=C/c1ccccn1)CC2,16.5% (inactive)
4,COc1cc2c(cc1-c1c(C)noc1C)ncc1nc(-c3ccccn3)n([C@H](C)COC(F)F)c12,29.3% (inactive)
5,CCOC(=O)c1c(C(=O)OCC)c2cc(-c3ccn4c(C(=O)c5ccccc5)c(C(=O)OCC)c(C(=O)OCC)c4c3)ccn2c1C(=O)c1ccccc1,75.6% (inactive)
6,O=C(O)c1ccc(N=CC(=O)c2ccc(-c3ccccc3)cc2)cc1,87.2% (inactive)
7,O=c1ccccc(-c2ccc(Br)cc2)c1O,19.2% (inactive)
8,O=C(/C=C/c1cc(CN2CCOCC2)c(O)c2ncccc12)c1cc(CN2CCOCC2)c(O)c2ncccc12,14.4% (inactive)
9,COc1ccccc1Nc1nc(-c2cc3cccc(C(F)(F)F)c3oc2=O)cs1,-16.5% (active)
10,Clc1ccc2c(NCCNc3nc(N4CCCCC4)nc4ccccc34)ccnc2c1,-21.8% (active)
11,Cc1cn2c(/C=C3/C(=O)Nc4c3ccc3ccccc43)c(C(F)(F)F)nc2s1,5.27% (active)
12,COc1cccc(-c2nc3sccn3c2-c2ccnc(NCCNS(=O)(=O)c3ccc(F)cc3)c2)c1,32.3% (inactive)
13,N#C/C(=C\c1ccc(-c2ccc(Cl)c(Cl)c2)o1)c1nc(-c2ccco2)cs1,89.3% (inactive)
14,CCOC(=O)c1sc(Nc2ccc(Cl)cc2)nc1C,-14.4% (active)
15,O=C1C=C(O)C(=O)C(CC2=C(O)C(=O)C=C(O)C2=O)=C1O,92.1% (inactive)
16,O=C(/C=C/c1cccc([N+](=O)[O-])c1)c1ccc(O)c(CN2CCN(c3cc4c(cc3F)c(=O)c(C(=O)O)cn4C3CC3)CC2)c1,16.3% (inactive)
17,Cn1cc(-c2nonc2-c2c[nH]c3ccccc23)c2cccnc21,18.4% (inactive)
18,Clc1ccc2c(NCCCNc3nc(-n4ccnc4)nc4ccccc34)ccnc2c1,89% (inactive)
19,C#CCOc1ccc2ncnc(N3CCC(NC(=O)CCl)CC3)c2c1,55.6% [8.25 µM] (inactive)
20,COc1cc(/C=C/C(=O)c2cccnc2Nc2ccc(F)cc2)cc(OC)c1OC,29.7% (inactive)

row,Structure (SMILES),growth
1,O=C1/C(=C/C(Cl)=C/c2ccccc2)SC(=S)N1CCc1ccc(O)cc1,-7.91% (active)
2,CC(=O)NCC1c2c(n(C)c3c(Cl)c(Cl)ccc23)C(=O)NC1(C)C (stereo not given),92.8% (inactive)
3,N#CCCN=Nc1c(O)[nH]c2ccc(F)cc12,85% (inactive)
4,COc1cc(C(=O)Oc2ccccc2OC(=O)c2cc(OC)c(OC)c(OC)c2)cc(OC)c1OC,89.6% (inactive)
5,CC(O)CN(CC(C)O)c1ccc2c(c1)Cc1cc([N+](=O)[O-])ccc1-2 (stereo not given),80% (inactive)
6,CCOc1nc(-c2ccccc2)cc2c(O)c(C(=O)O)[nH]c(=O)c12,136% (inactive)
7,COC(=O)[C@@H]1CCCN1C(=O)[C@@H]1CCCN1C(=O)[C@H](Cc1ccccc1)NC(=S)Nc1cc(C(F)(F)F)cc(C(F)(F)F)c1,-11.4% (active)
8,O=C1Nc2c(ccc(Cl)c2Cl)/C1=C\c1ccc(C(F)(F)F)cc1,76.4% (inactive)
9,CC1=C/C(=C(\c2ccc(N(C)C)cc2)c2ccc([N+](C)(C)C)cc2)C=CC1=[N+](C)C,97.2% (inactive)
10,COc1cc2c(cc1-c1c(C)noc1C)ncc1nc(C3CCCC3)n([C@H](C)COC(F)F)c12,22.6% (inactive)
11,C=C1c2nc3ccccc3n2C=C(c2ccc(Cl)cc2)N1Cc1ccc(OC)cc1,57.3% (inactive)
12,CN(Cc1cc(Cl)cc(Cl)c1O)Cc1cc(Cl)cc(Cl)c1O,72.2% (inactive)
13,O=C(Nc1ccc(Cl)cc1)c1cc2cc(F)ccc2cc1O,-0.904% (active)
14,O=C1C=C(OCC=C(Cl)Cl)C(=O)c2ccccc21,51.8% (inactive)
15,Cc1[nH]c(-c2ccc3cc[nH]c3c2)c2c1C(=O)CCCC2,37% (inactive)
16,Oc1cccc(-c2nc(N3CCOCC3)c3c4c(sc3n2)CCCC4)c1,42.2% (inactive)
17,CCN1CCC2(CC1)NC(=O)c1c(c3ccc(Cl)c(Cl)c3n1C)C2C#N (stereo not given),61.5% (inactive)
18,COc1cc(-c2nc3cc(Cl)c(Cl)cc3[nH]2)ccc1OCC(=O)N=Nc1c(O)[nH]c2ccccc12,-64.3% (active)
19,C#CC(F)(F)[C@]1(O)CC[C@H]2[C@@H]3CCC4=CC(=O)CCC4=C3[C@@H](c3ccc(C4CC4)cc3)C[C@@]21C,-70.1% (active)
20,CCOC(=O)n1cc(-c2nonc2-c2cn(C)c3ncccc23)c2ccccc21,71.1% (inactive)
